Our source for the binding signal values is publication PMC7862700, “An all-to-all approach to the identification of sequence-specific readers for epigenetic DNA modifications on cytosine”.

Test in all cases: DAPPL (digital affinity profiling via proximity ligation, sequencing); 10 mM Tris-HCl pH 7.5, 50 mM NaCl, 1 mM DTT, 4% glycerol, room temperature, 30 min; GST-TFs on glutathione beads, 16-mer random dsDNA library, 0.1% formaldehyde crosslink after washing; high values mean tight binding
In one assay the target is T1, FEV (Homo sapiens, UniProt Q99581 1-238).
T1 sequence: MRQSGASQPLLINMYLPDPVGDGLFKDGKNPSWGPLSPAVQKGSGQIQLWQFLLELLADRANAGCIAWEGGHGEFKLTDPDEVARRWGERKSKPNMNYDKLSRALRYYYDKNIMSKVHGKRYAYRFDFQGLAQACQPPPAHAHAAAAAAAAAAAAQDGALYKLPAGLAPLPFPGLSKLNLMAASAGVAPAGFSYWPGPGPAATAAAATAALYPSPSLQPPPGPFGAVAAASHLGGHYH
As to conditions: protein: recombinant; tags: N-terminal GST; dsDNA, one strand shown. The method in brief:
(§1)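 Binding signal is each hexamer's read frequency for a factor divided by its frequency in the tag-only sample. The factors were GST-fused human transcription factors from yeast, captured on glutathione beads, DNA-barcoded and pooled with that sample. Pools were incubated with 200 nmole of a random double-stranded 16-mer DNA library in Tris/NaCl/DTT/glycerol buffer at room temperature for 30 min, then washed, crosslinked with 0.1% formaldehyde, proximity-ligated with BsaI/T4 ligase (1 h, 37 °C), PCR-amplified and sequenced on an Illumina NextSeq500.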

Another assay addresses ETV5 (Homo sapiens, UniProt P41161 1-510). Conditions: protein: recombinant; tags: N-terminal GST; dsDNA, one strand shown. The method in brief:
as §1

The next assay addresses HSF1 (Homo sapiens, UniProt Q00613 1-529). Conditions: protein: recombinant; tags: N-terminal GST; chain copies: 3; dsDNA, one strand shown. The gist of the method:
as §1

The target of another assay is T2, SPIC (Homo sapiens, UniProt Q8N5J4 1-248).
T2 sequence: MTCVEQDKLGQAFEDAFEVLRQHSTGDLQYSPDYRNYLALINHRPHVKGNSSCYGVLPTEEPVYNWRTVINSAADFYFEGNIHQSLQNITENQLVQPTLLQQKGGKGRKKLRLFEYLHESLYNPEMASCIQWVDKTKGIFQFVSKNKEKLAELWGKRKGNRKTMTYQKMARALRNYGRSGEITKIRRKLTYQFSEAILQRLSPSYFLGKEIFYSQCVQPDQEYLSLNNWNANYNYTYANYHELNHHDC
As to conditions: protein: recombinant; tags: N-terminal GST; dsDNA, one strand shown. The gist of the method:
as §1

The target in a further assay is ELF4 (Homo sapiens, UniProt Q99607 1-663). Conditions: protein: recombinant; tags: N-terminal GST; dsDNA, one strand shown. The gist of the method: as §1
ELF4, sequence (Q99607 whole entry): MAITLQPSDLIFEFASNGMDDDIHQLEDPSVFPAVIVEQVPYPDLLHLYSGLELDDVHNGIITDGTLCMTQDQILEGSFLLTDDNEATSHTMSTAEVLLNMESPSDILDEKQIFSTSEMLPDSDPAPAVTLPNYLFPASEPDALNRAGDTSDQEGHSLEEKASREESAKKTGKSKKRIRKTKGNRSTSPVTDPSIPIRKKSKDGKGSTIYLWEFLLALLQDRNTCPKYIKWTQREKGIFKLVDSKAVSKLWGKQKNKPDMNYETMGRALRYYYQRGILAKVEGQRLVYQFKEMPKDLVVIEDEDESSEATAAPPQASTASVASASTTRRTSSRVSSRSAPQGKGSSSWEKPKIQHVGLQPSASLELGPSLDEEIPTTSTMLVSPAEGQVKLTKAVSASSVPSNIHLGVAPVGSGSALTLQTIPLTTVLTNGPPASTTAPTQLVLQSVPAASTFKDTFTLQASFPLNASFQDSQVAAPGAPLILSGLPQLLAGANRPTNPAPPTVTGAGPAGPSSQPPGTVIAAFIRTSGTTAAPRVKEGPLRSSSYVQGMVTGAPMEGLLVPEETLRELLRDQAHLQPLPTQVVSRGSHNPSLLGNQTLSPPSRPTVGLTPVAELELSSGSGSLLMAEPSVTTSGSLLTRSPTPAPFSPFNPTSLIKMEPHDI
In a further assay the target is T3, ELK4 (Homo sapiens, UniProt P28324-2 1-405).
T3 sequence: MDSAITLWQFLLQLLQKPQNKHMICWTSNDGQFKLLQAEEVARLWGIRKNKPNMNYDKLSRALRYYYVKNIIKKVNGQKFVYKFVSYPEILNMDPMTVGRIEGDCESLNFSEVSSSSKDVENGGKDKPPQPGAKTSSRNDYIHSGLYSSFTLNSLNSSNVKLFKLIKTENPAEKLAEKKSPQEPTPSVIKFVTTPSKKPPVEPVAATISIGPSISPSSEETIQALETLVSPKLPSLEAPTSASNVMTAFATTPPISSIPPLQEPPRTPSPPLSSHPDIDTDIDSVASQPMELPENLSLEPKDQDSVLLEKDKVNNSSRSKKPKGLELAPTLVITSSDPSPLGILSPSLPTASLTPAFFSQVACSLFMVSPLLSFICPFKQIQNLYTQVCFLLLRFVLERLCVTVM
As to conditions: protein: recombinant; tags: N-terminal GST; dsDNA, one strand shown. The method in brief:
as §1

The target in another assay is T4, ETV2 (Homo sapiens, UniProt O00321 1-342).
T4 sequence: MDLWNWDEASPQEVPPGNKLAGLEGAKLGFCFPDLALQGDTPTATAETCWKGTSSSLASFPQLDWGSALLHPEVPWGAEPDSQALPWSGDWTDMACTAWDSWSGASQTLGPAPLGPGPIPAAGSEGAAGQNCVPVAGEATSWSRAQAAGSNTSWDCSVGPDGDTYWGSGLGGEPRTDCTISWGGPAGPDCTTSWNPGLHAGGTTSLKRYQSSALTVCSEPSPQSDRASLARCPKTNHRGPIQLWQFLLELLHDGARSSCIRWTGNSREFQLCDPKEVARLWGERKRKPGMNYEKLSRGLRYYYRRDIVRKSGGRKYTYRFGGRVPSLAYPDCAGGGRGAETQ
As to conditions: protein: recombinant; tags: N-terminal GST; dsDNA, one strand shown. The gist of the method:
as §1

Another assay concerns the target T5, ELF3 (Homo sapiens, UniProt P78545 1-371).
T5 sequence: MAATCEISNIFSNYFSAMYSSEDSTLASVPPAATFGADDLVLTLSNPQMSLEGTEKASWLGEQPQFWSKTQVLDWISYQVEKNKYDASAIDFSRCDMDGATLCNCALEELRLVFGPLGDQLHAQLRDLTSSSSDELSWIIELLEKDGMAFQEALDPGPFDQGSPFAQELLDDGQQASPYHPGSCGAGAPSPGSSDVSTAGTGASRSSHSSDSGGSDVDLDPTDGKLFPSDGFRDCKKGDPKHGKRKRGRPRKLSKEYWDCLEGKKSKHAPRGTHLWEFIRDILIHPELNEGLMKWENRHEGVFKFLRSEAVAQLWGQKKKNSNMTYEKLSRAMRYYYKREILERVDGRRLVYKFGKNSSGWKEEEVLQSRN
As to conditions: protein: recombinant; tags: N-terminal GST; dsDNA, one strand shown. The method in brief:
as §1

A further assay has as its target CRX (Homo sapiens, UniProt O43186 1-299). As to conditions: protein: recombinant; tags: N-terminal GST; dsDNA, one strand shown. The method in brief:
as §1

A further assay deals with ETV1 (Homo sapiens, UniProt P50549 1-477). Conditions: protein: recombinant; tags: N-terminal GST; dsDNA, one strand shown. The gist of the method: as §1
ETV1, sequence (P50549 whole entry): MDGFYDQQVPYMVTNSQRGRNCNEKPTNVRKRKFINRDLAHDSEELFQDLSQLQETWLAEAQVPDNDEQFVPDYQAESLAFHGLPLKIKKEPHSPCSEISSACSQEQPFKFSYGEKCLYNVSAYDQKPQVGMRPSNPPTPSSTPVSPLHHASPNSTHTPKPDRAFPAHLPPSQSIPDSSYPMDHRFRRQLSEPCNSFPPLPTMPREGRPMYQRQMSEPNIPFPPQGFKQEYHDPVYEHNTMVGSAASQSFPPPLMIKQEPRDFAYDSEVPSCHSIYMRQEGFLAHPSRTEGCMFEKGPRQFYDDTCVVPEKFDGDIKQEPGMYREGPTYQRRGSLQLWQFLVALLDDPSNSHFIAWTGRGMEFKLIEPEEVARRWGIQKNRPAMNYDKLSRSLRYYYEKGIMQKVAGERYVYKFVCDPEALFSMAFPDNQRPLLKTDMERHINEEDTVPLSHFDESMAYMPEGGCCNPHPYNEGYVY
The target of the next assay is T6, ERF (Homo sapiens, UniProt P50548 1-548).
T6 sequence: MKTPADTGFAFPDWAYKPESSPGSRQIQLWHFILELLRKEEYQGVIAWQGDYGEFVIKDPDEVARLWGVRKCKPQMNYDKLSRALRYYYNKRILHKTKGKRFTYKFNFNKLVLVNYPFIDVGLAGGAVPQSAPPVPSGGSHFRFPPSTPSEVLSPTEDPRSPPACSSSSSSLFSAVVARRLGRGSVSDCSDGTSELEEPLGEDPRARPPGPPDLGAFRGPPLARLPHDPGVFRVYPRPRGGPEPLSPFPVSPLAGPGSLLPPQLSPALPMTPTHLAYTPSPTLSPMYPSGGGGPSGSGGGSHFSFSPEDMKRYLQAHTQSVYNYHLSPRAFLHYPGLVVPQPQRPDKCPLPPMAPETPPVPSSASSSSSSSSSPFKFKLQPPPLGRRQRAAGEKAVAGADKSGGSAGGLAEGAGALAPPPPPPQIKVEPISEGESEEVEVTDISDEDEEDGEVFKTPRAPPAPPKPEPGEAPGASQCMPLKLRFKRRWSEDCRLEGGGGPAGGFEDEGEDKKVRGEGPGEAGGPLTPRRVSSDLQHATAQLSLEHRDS
As to conditions: protein: recombinant; tags: N-terminal GST; dsDNA, one strand shown. The gist of the method: as §1

The next assay addresses T7, ETV3L (Homo sapiens, UniProt Q6ZN32 1-361).
T7 sequence: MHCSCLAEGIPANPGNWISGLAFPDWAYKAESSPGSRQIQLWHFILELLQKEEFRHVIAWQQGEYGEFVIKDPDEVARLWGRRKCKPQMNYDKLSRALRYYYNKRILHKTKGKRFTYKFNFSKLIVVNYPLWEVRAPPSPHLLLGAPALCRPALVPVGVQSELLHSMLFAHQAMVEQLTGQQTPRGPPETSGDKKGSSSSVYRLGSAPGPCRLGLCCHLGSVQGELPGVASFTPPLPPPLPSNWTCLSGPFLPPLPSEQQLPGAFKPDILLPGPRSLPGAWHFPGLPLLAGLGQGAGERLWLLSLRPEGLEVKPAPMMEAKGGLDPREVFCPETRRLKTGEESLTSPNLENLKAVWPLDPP
Conditions: protein: recombinant; tags: N-terminal GST; dsDNA, one strand shown. The gist of the method:
as §1

The target of the next assay is T8, ETS2 (Homo sapiens, UniProt P15036 1-469).
T8 sequence: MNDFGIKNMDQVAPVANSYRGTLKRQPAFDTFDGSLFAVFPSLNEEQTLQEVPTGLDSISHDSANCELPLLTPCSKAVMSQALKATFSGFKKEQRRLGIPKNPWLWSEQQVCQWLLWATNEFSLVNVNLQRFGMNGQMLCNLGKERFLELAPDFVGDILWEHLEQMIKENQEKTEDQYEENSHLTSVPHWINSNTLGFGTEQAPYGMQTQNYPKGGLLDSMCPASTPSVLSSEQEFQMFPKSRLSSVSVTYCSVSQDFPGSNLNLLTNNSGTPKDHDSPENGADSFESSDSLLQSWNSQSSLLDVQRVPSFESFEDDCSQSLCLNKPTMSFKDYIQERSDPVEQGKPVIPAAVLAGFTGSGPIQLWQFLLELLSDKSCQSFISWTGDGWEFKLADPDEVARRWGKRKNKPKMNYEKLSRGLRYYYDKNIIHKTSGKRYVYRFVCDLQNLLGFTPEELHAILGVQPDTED
As to conditions: protein: recombinant; tags: N-terminal GST; dsDNA, one strand shown. The method in brief: as §1

In a further assay the target is T9, SPDEF (Homo sapiens, UniProt O95238 1-335).
T9 sequence: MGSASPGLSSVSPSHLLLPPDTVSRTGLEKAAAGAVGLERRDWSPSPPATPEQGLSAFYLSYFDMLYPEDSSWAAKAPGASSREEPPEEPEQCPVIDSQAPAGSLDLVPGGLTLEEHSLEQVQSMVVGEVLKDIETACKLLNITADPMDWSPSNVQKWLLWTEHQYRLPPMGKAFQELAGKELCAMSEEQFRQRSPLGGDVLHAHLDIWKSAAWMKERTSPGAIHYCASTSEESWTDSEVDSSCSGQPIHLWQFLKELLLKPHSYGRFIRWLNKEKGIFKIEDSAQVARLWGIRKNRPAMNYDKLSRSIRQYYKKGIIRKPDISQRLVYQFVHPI
Conditions: protein: recombinant; tags: N-terminal GST; dsDNA, one strand shown. The method in brief:
as §1

The target of a further assay is T10, ETV7 (Homo sapiens, UniProt Q9Y603 1-341).
T10 sequence: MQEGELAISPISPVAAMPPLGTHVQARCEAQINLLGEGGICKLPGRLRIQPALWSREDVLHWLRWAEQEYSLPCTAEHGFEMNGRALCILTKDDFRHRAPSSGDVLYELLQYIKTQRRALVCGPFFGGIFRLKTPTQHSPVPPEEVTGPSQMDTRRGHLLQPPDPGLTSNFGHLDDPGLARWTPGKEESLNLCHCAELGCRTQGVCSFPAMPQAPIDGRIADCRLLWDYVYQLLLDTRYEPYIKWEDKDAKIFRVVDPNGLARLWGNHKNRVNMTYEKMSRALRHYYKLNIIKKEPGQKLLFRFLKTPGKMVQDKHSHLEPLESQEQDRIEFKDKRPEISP
As to conditions: protein: recombinant; tags: N-terminal GST; dsDNA, one strand shown. The gist of the method:
as §1

The next assay concerns the target T11, ELF5 (Homo sapiens, UniProt Q9UKW6-2 1-255).
T11 sequence: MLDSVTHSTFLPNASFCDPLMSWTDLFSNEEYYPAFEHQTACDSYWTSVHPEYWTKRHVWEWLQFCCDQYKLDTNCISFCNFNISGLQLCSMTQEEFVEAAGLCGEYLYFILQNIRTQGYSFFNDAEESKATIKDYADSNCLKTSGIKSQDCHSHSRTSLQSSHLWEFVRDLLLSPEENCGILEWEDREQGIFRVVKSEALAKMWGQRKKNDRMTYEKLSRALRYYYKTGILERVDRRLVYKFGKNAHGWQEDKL
As to conditions: protein: recombinant; tags: N-terminal GST; dsDNA, one strand shown. The method in brief:
as §1

Another assay concerns the target T12, ETV3 (Homo sapiens, UniProt P41162-2 1-143).
T12 sequence: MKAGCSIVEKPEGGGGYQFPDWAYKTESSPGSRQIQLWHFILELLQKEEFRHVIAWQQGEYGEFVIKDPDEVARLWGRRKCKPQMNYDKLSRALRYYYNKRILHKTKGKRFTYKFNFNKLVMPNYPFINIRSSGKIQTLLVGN
Conditions: protein: recombinant; tags: N-terminal GST; dsDNA, one strand shown. The method in brief: as §1

Another assay deals with ETV6 (Homo sapiens, UniProt P41212 1-452). As to conditions: protein: recombinant; tags: N-terminal GST; dsDNA, one strand shown. The gist of the method: as §1
ETV6, sequence (P41212 whole entry): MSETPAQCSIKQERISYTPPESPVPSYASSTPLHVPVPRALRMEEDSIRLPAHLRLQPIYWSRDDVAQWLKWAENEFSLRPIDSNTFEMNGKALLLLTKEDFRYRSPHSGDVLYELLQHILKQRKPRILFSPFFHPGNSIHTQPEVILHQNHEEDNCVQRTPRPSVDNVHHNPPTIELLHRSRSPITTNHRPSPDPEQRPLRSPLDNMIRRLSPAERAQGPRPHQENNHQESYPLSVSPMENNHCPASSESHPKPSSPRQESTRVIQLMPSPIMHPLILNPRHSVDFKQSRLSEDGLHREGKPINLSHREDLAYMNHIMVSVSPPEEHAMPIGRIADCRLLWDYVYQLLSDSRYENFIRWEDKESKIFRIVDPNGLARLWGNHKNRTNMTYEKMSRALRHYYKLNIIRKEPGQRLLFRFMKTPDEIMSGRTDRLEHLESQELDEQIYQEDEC

CRX, sequence (O43186 whole entry): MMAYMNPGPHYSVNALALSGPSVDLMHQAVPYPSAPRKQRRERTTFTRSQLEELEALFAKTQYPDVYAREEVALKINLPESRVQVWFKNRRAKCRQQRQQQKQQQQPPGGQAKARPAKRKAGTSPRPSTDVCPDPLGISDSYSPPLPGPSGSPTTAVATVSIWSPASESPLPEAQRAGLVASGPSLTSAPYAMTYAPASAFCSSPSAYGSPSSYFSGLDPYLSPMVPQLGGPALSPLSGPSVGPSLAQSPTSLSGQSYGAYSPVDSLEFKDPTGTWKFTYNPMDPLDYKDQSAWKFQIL
HSF1, sequence (Q00613 whole entry): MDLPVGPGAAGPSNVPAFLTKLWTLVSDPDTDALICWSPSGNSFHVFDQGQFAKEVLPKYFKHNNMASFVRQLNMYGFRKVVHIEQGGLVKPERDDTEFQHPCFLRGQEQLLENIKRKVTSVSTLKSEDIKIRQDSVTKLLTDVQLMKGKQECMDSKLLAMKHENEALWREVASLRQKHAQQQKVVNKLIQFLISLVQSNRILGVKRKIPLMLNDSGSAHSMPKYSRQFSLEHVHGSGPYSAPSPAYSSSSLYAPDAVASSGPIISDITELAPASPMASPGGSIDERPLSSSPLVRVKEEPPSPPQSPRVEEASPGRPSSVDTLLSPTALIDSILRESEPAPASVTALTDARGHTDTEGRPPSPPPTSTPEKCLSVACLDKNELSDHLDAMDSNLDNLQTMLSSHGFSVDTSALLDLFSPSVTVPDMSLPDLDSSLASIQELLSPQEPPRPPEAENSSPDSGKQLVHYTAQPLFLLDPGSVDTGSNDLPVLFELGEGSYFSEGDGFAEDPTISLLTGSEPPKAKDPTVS
ETV5, sequence (P41161 whole entry): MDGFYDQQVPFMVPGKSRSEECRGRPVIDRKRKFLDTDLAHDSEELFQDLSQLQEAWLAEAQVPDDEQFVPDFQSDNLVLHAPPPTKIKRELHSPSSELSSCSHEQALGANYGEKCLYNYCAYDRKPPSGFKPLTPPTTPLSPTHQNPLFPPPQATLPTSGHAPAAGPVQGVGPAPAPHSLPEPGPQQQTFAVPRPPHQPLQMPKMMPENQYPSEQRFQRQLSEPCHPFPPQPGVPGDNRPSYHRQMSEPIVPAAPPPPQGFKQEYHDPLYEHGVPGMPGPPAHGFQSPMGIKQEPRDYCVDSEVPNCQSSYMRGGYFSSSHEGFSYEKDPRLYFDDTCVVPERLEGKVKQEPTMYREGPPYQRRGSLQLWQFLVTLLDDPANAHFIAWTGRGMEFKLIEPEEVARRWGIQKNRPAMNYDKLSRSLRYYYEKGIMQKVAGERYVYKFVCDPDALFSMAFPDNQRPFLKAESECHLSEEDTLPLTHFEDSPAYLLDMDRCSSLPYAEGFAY

In the case of CCAATC, the binding signal with FEV was 1.11 fold enrichment (6-mer frequency, TF over GST control); in the assay with ETV5, 1.16 fold enrichment (6-mer frequency, TF over GST control); in the assay with HSF1, 1.13 fold enrichment (6-mer frequency, TF over GST control); with SPIC it was 1.24 fold enrichment (6-mer frequency, TF over GST control); with ELF4, 1.19 fold enrichment (6-mer frequency, TF over GST control); in the assay with ELK4, 1.18 fold enrichment (6-mer frequency, TF over GST control). For the same sequence, the binding signal in the assay with ETV2 was 1.16 fold enrichment (6-mer frequency, TF over GST control); with ELF3, 1.11 fold enrichment (6-mer frequency, TF over GST control); in the assay with CRX, 1.33 fold enrichment (6-mer frequency, TF over GST control); in the assay with ETV1, 1.13 fold enrichment (6-mer frequency, TF over GST control); in the assay with ERF, 1.03 fold enrichment (6-mer frequency, TF over GST control); in the assay with ETV3L, 1.19 fold enrichment (6-mer frequency, TF over GST control). In addition, the binding signal in the assay with ETS2 was 1.19 fold enrichment (6-mer frequency, TF over GST control); with SPDEF it was 1.16 fold enrichment (6-mer frequency, TF over GST control); with ETV7, 1.23 fold enrichment (6-mer frequency, TF over GST control); with ELF5, 1.16 fold enrichment (6-mer frequency, TF over GST control); in the assay with ETV3, 1.15 fold enrichment (6-mer frequency, TF over GST control); with ETV6 it was 1.15 fold enrichment (6-mer frequency, TF over GST control).
